From PubChem BioAssay (NCI)
About 83,000 compounds went through this panel and 20% of them were active in at least one assay; those are over-represented in the sample as a whole.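 The test compound was applied at a single concentration to cells in 96-well plates for 48 hours, and percent growth was recorded.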 Active and inactive are the calls of the source. How the source made its calls: active means growth percent below 10; inactive means the rest.

Key:
Assay in all cases: NCI-60 one-dose screen, 48 h (100 = growth as untreated, 0 = no growth, -100 = all killed)
Conditions in all cases: 10 µM
HCT-15 colon = test system: HCT-15 colon
HT29 colon = test system: HT29 colon
SNB-75 CNS = test system: SNB-75 CNS
SNB-19 CNS = test system: SNB-19 CNS
PC-3 prostate = test system: PC-3 prostate
SK-MEL-5 melanoma = test system: SK-MEL-5 melanoma
UACC-62 melanoma = test system: UACC-62 melanoma
SK-MEL-28 melanoma = test system: SK-MEL-28 melanoma
SN12C renal = test system: SN12C renal
UO-31 renal = test system: UO-31 renal
TK-10 renal = test system: TK-10 renal
ACHN renal = test system: ACHN renal
CAKI-1 renal = test system: CAKI-1 renal
A498 renal = test system: A498 renal
LOX IMVI melanoma = test system: LOX IMVI melanoma
SK-MEL-2 melanoma = test system: SK-MEL-2 melanoma
EKVX NSCLC = test system: EKVX NSCLC
MOLT-4 leukemia = test system: MOLT-4 leukemia
CCRF-CEM leukemia = test system: CCRF-CEM leukemia

Measured: growth

N=C1S/C(=C/c2ccc(-c3ccc4c(c3)C(=O)NC4=O)o2)C(=O)N1c1ccc(Br)cc1
active: SNB-75 CNS -3.31% | PC-3 prostate -2.15% | SK-MEL-28 melanoma -19.1% | UO-31 renal -13.3%
inactive: HCT-15 colon 47.1% | HT29 colon 21.9% | SNB-19 CNS 106% | SK-MEL-5 melanoma 65.5% | UACC-62 melanoma 31.8% | SN12C renal 56.3% | TK-10 renal 42.6% | ACHN renal 52% | CAKI-1 renal 33.7% | A498 renal 39.5%

CN(C)CCOc1cccc(-c2nc3sccn3c2-c2ccnc(S(C)(=O)=O)n2)c1
inactive: HCT-15 colon 92.3% | HT29 colon 96.8% | SNB-75 CNS 87.7% | SNB-19 CNS 87.5% | PC-3 prostate 80.8% | SK-MEL-5 melanoma 98.3% | UACC-62 melanoma 91.4% | LOX IMVI melanoma 92.1% | SK-MEL-28 melanoma 100% | SK-MEL-2 melanoma 117% | EKVX NSCLC 99.5% | SN12C renal 90.5% | UO-31 renal 72.1% | ACHN renal 92.2% | CAKI-1 renal 99.5% | A498 renal 59.6% | MOLT-4 leukemia 99.9%

CCCC1(CN2c3ccccc3Sc3ccc(Cl)cc32)CCN(CC)C1 (stereo not given)
active: HCT-15 colon 3.6% | HT29 colon -68% | SNB-75 CNS 1.99% | SNB-19 CNS -36.3% | PC-3 prostate 5.75% | SK-MEL-5 melanoma -95.9% | UACC-62 melanoma -21.4% | LOX IMVI melanoma -100% | SK-MEL-28 melanoma -67.8% | EKVX NSCLC -12.8% | TK-10 renal -56.6% | ACHN renal 0.109% | CAKI-1 renal -14.2% | A498 renal 8.05% | CCRF-CEM leukemia -11.2% | MOLT-4 leukemia -27.9%
inactive: SN12C renal 23.1%

CN(C)CCC1(c2ccccc2)CCN(C)C1=O (stereo not given)
inactive: HCT-15 colon 102% | HT29 colon 106% | SNB-75 CNS 95.8% | SNB-19 CNS 105% | PC-3 prostate 99.7% | SK-MEL-5 melanoma 96.1% | UACC-62 melanoma 105% | LOX IMVI melanoma 102% | SK-MEL-2 melanoma 95.4% | EKVX NSCLC 110% | SN12C renal 103% | UO-31 renal 87.4% | TK-10 renal 112% | ACHN renal 102% | CAKI-1 renal 103% | A498 renal 94.1% | CCRF-CEM leukemia 103% | MOLT-4 leukemia 95.6%

CN(C)c1ncnc2c1nnn2C1OC(CO)C(O)C1O (stereo not given)
active: HCT-15 colon 7.45% | HT29 colon 0.427% | SK-MEL-5 melanoma -12.6% | UACC-62 melanoma -32.9% | LOX IMVI melanoma 9.03% | SK-MEL-2 melanoma -17.2% | UO-31 renal 8.73% | TK-10 renal -2.87% | ACHN renal 5.56% | CAKI-1 renal 7.19% | CCRF-CEM leukemia 8.83% | MOLT-4 leukemia 8.29%
inactive: SNB-75 CNS 28.3% | SNB-19 CNS 33.9% | PC-3 prostate 21.7% | EKVX NSCLC 39.9% | SN12C renal 18.7% | A498 renal 22.3%

COc1ccc(Cc2cnc(N)nc2N)cc1OC
inactive: HCT-15 colon 101% | HT29 colon 99% | SNB-75 CNS 79.4% | SNB-19 CNS 100% | PC-3 prostate 88.6% | SK-MEL-5 melanoma 101% | UACC-62 melanoma 96.9% | LOX IMVI melanoma 97% | SK-MEL-28 melanoma 119% | EKVX NSCLC 115% | SN12C renal 96.1% | UO-31 renal 78% | TK-10 renal 110% | ACHN renal 96.5% | CAKI-1 renal 89.1% | A498 renal 73.4% | CCRF-CEM leukemia 102% | MOLT-4 leukemia 104%

C/C(=C/CCC(C)[C@@H]1CC[C@]2(C)C3=C(CC[C@@]12C)[C@@]1(C)CCC(=O)C(C)(C)[C@@H]1CC3)C(=O)O (stereo not given in full)
active: HCT-15 colon -66.6% | HT29 colon -65.8% | SNB-75 CNS -68.1% | SNB-19 CNS -78.1% | PC-3 prostate -29.8% | SK-MEL-5 melanoma -98.2% | LOX IMVI melanoma -53.9% | SK-MEL-28 melanoma -83.9% | SK-MEL-2 melanoma -52.1% | EKVX NSCLC -76.5% | SN12C renal -77.5% | UO-31 renal -95.5% | TK-10 renal -86.1% | ACHN renal -93.5% | CAKI-1 renal -92.8% | CCRF-CEM leukemia -21% | MOLT-4 leukemia -35.3%

COc1ccc(/C(=N\N)C(=O)c2ccccc2)cc1 (tested in a mixture with another compound)
inactive: HCT-15 colon 91.1% | HT29 colon 87.7% | SNB-75 CNS 93.2% | SNB-19 CNS 94% | PC-3 prostate 90.8% | SK-MEL-5 melanoma 97.3% | UACC-62 melanoma 92.8% | LOX IMVI melanoma 97.8% | SK-MEL-28 melanoma 102% | SK-MEL-2 melanoma 112% | EKVX NSCLC 91.4% | SN12C renal 88.5% | UO-31 renal 81.1% | TK-10 renal 108% | ACHN renal 98.3% | A498 renal 83.2% | CCRF-CEM leukemia 88.2% | MOLT-4 leukemia 80.4%

COc1ccc2cc(-c3nc4ccccc4s3)c(Cl)nc2c1OC
inactive: HCT-15 colon 97% | HT29 colon 104% | SNB-75 CNS 82.1% | SNB-19 CNS 93.9% | PC-3 prostate 92.6% | SK-MEL-5 melanoma 92.9% | UACC-62 melanoma 91.1% | LOX IMVI melanoma 90.6% | SK-MEL-28 melanoma 107% | SK-MEL-2 melanoma 95.8% | EKVX NSCLC 100% | SN12C renal 99.9% | UO-31 renal 64% | TK-10 renal 118% | ACHN renal 96.6% | A498 renal 93.1% | CCRF-CEM leukemia 104% | MOLT-4 leukemia 92.7%

COc1cc(C2C(C#N)=C(N)Oc3cc(O)ccc32)cc(OC)c1OC (stereo not given)
active: HT29 colon 2.42% | A498 renal -5.59% | MOLT-4 leukemia 6.05%
inactive: HCT-15 colon 30.1% | SNB-75 CNS 33.9% | SNB-19 CNS 44.9% | PC-3 prostate 21.5% | SK-MEL-5 melanoma 23% | UACC-62 melanoma 38.4% | LOX IMVI melanoma 45.7% | SK-MEL-28 melanoma 58% | SK-MEL-2 melanoma 23.4% | EKVX NSCLC 55.3% | UO-31 renal 43% | ACHN renal 51.8% | CAKI-1 renal 30.7%

N#CCc1csc(Cc2ccccc2)n1
inactive: HCT-15 colon 109% | HT29 colon 98% | SNB-75 CNS 101% | SNB-19 CNS 101% | PC-3 prostate 109% | SK-MEL-5 melanoma 102% | UACC-62 melanoma 103% | LOX IMVI melanoma 95.9% | SK-MEL-28 melanoma 108% | SK-MEL-2 melanoma 101% | EKVX NSCLC 105% | SN12C renal 101% | UO-31 renal 88.7% | TK-10 renal 89.9% | ACHN renal 109% | A498 renal 103% | CCRF-CEM leukemia 94.2% | MOLT-4 leukemia 101%

COc1ccc(-c2nn(-c3cccc(Cl)c3)cc2-c2c(C#N)c(N)n(N)c(=O)c2C#N)cc1
inactive: HCT-15 colon 94.9% | HT29 colon 66.3% | SNB-75 CNS 48.6% | SNB-19 CNS 64% | PC-3 prostate 54% | SK-MEL-5 melanoma 81.9% | UACC-62 melanoma 75.8% | LOX IMVI melanoma 29.5% | SK-MEL-28 melanoma 91.6% | SK-MEL-2 melanoma 77.4% | SN12C renal 68.9% | TK-10 renal 59.8% | ACHN renal 87.2% | CCRF-CEM leukemia 56.8%

COc1ccc(-c2cc(-c3ccccc3)nc(SCCCC(=O)NO)n2)cc1
active: HT29 colon 5.87% | SNB-75 CNS -20.1% | PC-3 prostate 9.65% | SK-MEL-5 melanoma -57.8% | UACC-62 melanoma -65.9% | LOX IMVI melanoma -65.4% | SK-MEL-2 melanoma -7.04% | EKVX NSCLC -23.3% | UO-31 renal -52% | TK-10 renal 6.16% | ACHN renal -17.8% | CAKI-1 renal -16.4% | A498 renal -44.3% | MOLT-4 leukemia 4.82%
inactive: HCT-15 colon 10.8% | SNB-19 CNS 10.6%

O=C(c1ccccc1)N(C(=O)c1ccccc1)N1CCCC1
inactive: HCT-15 colon 107% | HT29 colon 102% | SNB-75 CNS 87.3% | SNB-19 CNS 107% | PC-3 prostate 88.4% | SK-MEL-5 melanoma 98.4% | UACC-62 melanoma 85.8% | LOX IMVI melanoma 90.9% | SK-MEL-28 melanoma 114% | SK-MEL-2 melanoma 95.6% | EKVX NSCLC 103% | SN12C renal 100% | TK-10 renal 101% | ACHN renal 96.3% | CAKI-1 renal 91.1% | A498 renal 106% | CCRF-CEM leukemia 94.8% | MOLT-4 leukemia 99.3%

Cc1ccc(-c2c3c(N)nc(-c4cccnc4)nc3nc3c2c(C)nn3-c2ccccc2)cc1
active: SNB-75 CNS -0.959%
inactive: HCT-15 colon 84.4% | HT29 colon 77.3% | SNB-19 CNS 99.1% | PC-3 prostate 69.3% | SK-MEL-5 melanoma 76.1% | UACC-62 melanoma 82.2% | LOX IMVI melanoma 80.9% | SK-MEL-28 melanoma 68.2% | SK-MEL-2 melanoma 61.6% | SN12C renal 82.8% | UO-31 renal 65.8% | TK-10 renal 94.6% | ACHN renal 40% | CAKI-1 renal 83.6% | A498 renal 74.8% | MOLT-4 leukemia 93.6%

COc1ccc(-c2nn(-c3cccc(Cl)c3)cc2-c2c(C#N)c(=O)n3[nH]c(-c4ccc(C)cc4)nc3c2C#N)cc1
inactive: HCT-15 colon 65.2% | SNB-75 CNS 36.4% | SNB-19 CNS 64.2% | PC-3 prostate 68.6% | SK-MEL-5 melanoma 68.6% | UACC-62 melanoma 57.1% | LOX IMVI melanoma 39.7% | SK-MEL-28 melanoma 92.3% | EKVX NSCLC 37.9% | SN12C renal 60.9% | UO-31 renal 34.7% | TK-10 renal 58% | ACHN renal 43.2% | CAKI-1 renal 15.2%
active: HT29 colon 5.33% | MOLT-4 leukemia -23.8%

COc1cc(/C=C/c2cc(/C=C/c3ccc(O)c(OC)c3)[nH]c(=O)n2)ccc1O
active: HT29 colon -6.41%
inactive: HCT-15 colon 81.8% | SNB-75 CNS 44.3% | SNB-19 CNS 82.6% | PC-3 prostate 61% | SK-MEL-5 melanoma 70.7% | UACC-62 melanoma 63.3% | LOX IMVI melanoma 49% | SK-MEL-2 melanoma 81.1% | EKVX NSCLC 71.6% | SN12C renal 62.3% | UO-31 renal 54.2% | TK-10 renal 103% | ACHN renal 89.4% | CAKI-1 renal 88.6% | A498 renal 62.8% | CCRF-CEM leukemia 16.7% | MOLT-4 leukemia 36.3%

N#Cc1c(-c2ccc(Cl)cc2)n(O)c2ccccc12
inactive: HCT-15 colon 22.6% | HT29 colon 82.8% | SNB-75 CNS 12.5% | SNB-19 CNS 11% | PC-3 prostate 41.2% | LOX IMVI melanoma 23.8% | SK-MEL-28 melanoma 15.6% | EKVX NSCLC 30.2% | SN12C renal 16.1% | TK-10 renal 66.6% | ACHN renal 35.4% | CAKI-1 renal 20.7% | CCRF-CEM leukemia 16.2% | MOLT-4 leukemia 18.1%
active: SK-MEL-5 melanoma -57.5% | UACC-62 melanoma 8.34% | SK-MEL-2 melanoma 8.25%
